Screening results from PubChem BioAssay.
A selection: hits, their analogues and other compounds. The true share with any hit is near 3.8%.
S2 tox – Viability Counterscreen for Primary qHTS for Inhibitors of ATXN expression; S2 cells (HEK-293 line with an ATXN2-luciferase reporter) viability, CellTiter-Fluor protease fluorescence, 24 h; Potency, µM (highest dose often 56.7 µM), hits mostly cytotoxic; actives 0.49% (n = 400,000); note: nearly all actives have a fitted effect of over 40% in size
A549 viability – Nrf2 qHTS screen for inhibitors: counterscreen for cytotoxicity; A549 ARE-Fluc cells, CellTiter-Fluor viability, 18-24 h; Potency, µM (highest dose often 46 µM), inactives show at the highest dose activity change, negative = cytotoxicity, most hits filed as inhibitors; actives 0.16% (n = 390,000); AID 504648, 2011; note: % is set by controls: 0 for no effect and ±100 for the full control effect
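A549 ARE_Fluc cells in 5% FBS OPTI-MEM were exposed to compounds in concentration-response for 18-24 h at 37 deg C. Viability was read by CellTiter-Fluor fluorescence (Ex 405/Em 525) after 30 min, before the luciferase read.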
ATXN2 expr inh – Primary qHTS for Inhibitors of ATXN expression; HEK-293 ATXN2-luciferase reporter, luminescence, 24 h; actives 0.72% (n = 360,000); AID 1745845, 2022; Potency, µM (top dose mostly 57 µM), without a hit: top-dose activity change, negative = inhibition, usual class: inhibitors; note: % is set by controls: 0 for no effect and ±100 for the full control effect; nearly all actives have a fitted effect of over 55% in size
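ATXN2-luciferase reporter cells (luciferase flanked by upstream and downstream ATXN2 gene portions) were treated 24 h at 37 °C with compounds at up to 57 uM. SteadyGlo luminescence gave expression; GF-AFC fluorescence gave viability.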
HepG2 tox – qHTS for Inhibitors of TGF-b: Cytotox Counterscreen; HepG2 CAGA-GFP viability, ATP luminescence, 18 h; Potency, µM (titrated, usually from 46.1 µM), without a hit: top-dose activity change, negative = cytotoxicity, most hits filed as cytotoxic; actives 0.76% (n = 410,000); AID 588856, 2011
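HepG2 CAGA-GFP cells (1000/well, DMEM with 1% FBS) received compound, then TGF-beta at 500 pg/mL final, and were incubated 18 hours at 37 degrees C. Viability was read by CellTiter-Glo luminescence. Media-only wells were set as complete cell-killing and DMSO as no toxicity.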
Nrf2 block – Nrf2 qHTS screen for inhibitors; A549 ARE-Fluc reporter, luciferase luminescence, 18-24 h; Potency, µM (series often up to 46 µM), for the others: at the highest dose activity change, negative = inhibition, most hits filed as inhibitors; actives 2.1% (n = 360,000); AID 504444, 2011; note: % is set by controls: 0 for no effect and ±100 for the full control effect; nearly all actives have a fitted effect of over 60% in size
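Nrf2 activity is the BugLite luminescence, read 15 min after reagent at room temperature, following CellTiter-Fluor cytotoxicity readout (30 min, 37C). Compound titrations were applied for 18-24 h to 5000 A549 ARE_Fluc cells/well in 5% FBS OPTI-MEM.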
TGFb SMAD3 inh – qHTS for Inhibitors of TGF-b. HepG2 CAGA-GFP TGF-b/SMAD3 reporter, GFP fluorescence, 18 h; TGF-beta stimulated, 500 pg/mL final. Potency, µM (doses to about 46.1 µM), inactives show at the highest dose activity, negative = inhibition, usual class: inhibitors. actives 1.2% (n = 410,000); note: % is set by controls: 0 for no effect and ±100 for the full control effect; nearly all actives have a fitted effect of over 65% in size
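TGF-beta reporter screen: HEPG2 CAGA-GFP, 1% FBS, 500 pg/mL TGF-beta final, 18 h; per-cell GFP summed per well; curves fitted and categorized by class.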
The depositor's hits bear a star; i = inactive; ? = inconclusive; / = no result given. Calls come from the whole dose curve; as a rule, active = well fitted curve in the direction sought with a large enough effect; inconclusive = small, poorly fitted or top-dose-only effect, or another doubt; inactive = no such curve, though single readings can be large; an effect the other way counts as inactive or inconclusive. Potency is the fitted concentration of half-maximal effect.

SMILES | S2 tox | A549 viability | ATXN2 expr inh | HepG2 tox | Nrf2 block | TGFb SMAD3 inh
O=C(O)c1cccc(NS(=O)(=O)c2cc(S(=O)(=O)c3ccc(Cl)cc3)ccc2Cl)c1 | i | 6.1% | 0.1% | -9.1% | 1.8% | -2.6%
COc1ccc(-c2nc(N)ncc2-c2ccccc2)c(O)c1 | i | 12.1% | 4.7% | -19.8% | 14.2% | -3.1%
Cc1cc(C)c(OCC(=O)Nc2cccc(-c3nc4ncccc4o3)c2)c(Br)c1 | i | -2.0% | 12.4% | -2.4% | ? | 15.3%
FC(F)Sc1ccc(NC(=S)NC2CCCCC2)cc1 | ? | -9.3% | ? | -48.6% | ? | 11.2µM*
COc1ccc(C2Nc3ccccc3C(=O)N2Cc2ccc(-c3ccccc3)cc2)cc1COc1ccc(NC(C)=O)cc1 (stereo unspecified) | / | 12.1% | / | / | 2.5% | /
COc1ccccc1NC(=S)N1CC(C)(C)C1=O | i | -7.8% | 5.0% | 5.01µM* | 9.3% | 2.3%
O=C(CCNS(=O)(=O)c1ccc(Br)cc1)NCc1ccc(Cl)cc1 | i | -1.7% | -10.3% | 11.2µM* | 13.5% | -10.9%
CCOc1ccc(NC(=O)Cn2c(=O)n(Cc3ccc(C(=O)NCc4ccc(C)cc4)cc3)c(=O)c3ccccc32)cc1 | i | -13.8% | 8.5% | 7.3% | 18.4µM* | 3.4%
CCOC(=O)c1cc2c(=Cc3ccc(N(C)C)cc3)c3ccccc3n2[n+]1C | / | ? | ? | -39.1% | 8.2µM* | ?
O=C(/C=C/c1c(F)cccc1Cl)N1CCc2ccccc2C1 | i | 1.4% | 56.6% | -7.6% | 3.5% | -8.5%
COc1ccc(CCNC(=O)c2cc3c(s2)-c2c(C)cccc2OC3)c(OC)c1 | i | -6.4% | 2.4% | -30.6% | 20.6µM* | -10.1%
COc1ccc(-c2nc(CSCC(=O)NCc3ccccc3Cl)c(C)o2)cc1OC | / | -5.2% | / | -24.1% | ? | ?
CCc1nnc(N/N=C/c2ccc(O)c(OC)c2)n1N | i | -6.0% | 3.0% | -103.7% | 2.8% | 17.8µM*
COc1ccc(-c2cc(C(=O)N3CCCC3)no2)cc1 | i | -4.7% | 8.91µM* | -16.8% | ? | -19.7%
C(=N\Nc1nc(-c2ccccc2)cs1)/c1cccs1 | i | -17.8% | 94.8% | -9.7% | ? | -10.6%
O=C(O)CSCC(=O)N1CCCN(c2ccc(C(F)(F)F)cn2)CC1 | i | 1.6% | 6.2% | -1.9% | 4.9% | -9.1%
Cc1ccccc1S(=O)(=O)Nc1nc2ccccc2nc1Cl | i | -7.5% | 4.6% | 1.2% | 0.1% | 26.1%
O=S(=O)(Nc1ccc(Cc2ccncc2)cc1)c1ccc(Cl)c(Cl)c1 | i | ? | -24.1% | -33.8% | / | ?
Cc1c(N/N=C(\C#N)C(=O)c2ccccc2)c(=O)n(-c2ccccc2)n1C | ? | 20.6µM* | 14.1µM* | 0.5% | ? | 1.2%
COc1ccc(-c2csc(NC(=O)COc3ccc(N(C)S(=O)(=O)c4ccc(C)cc4)cc3)n2)cc1 | i | 10.8% | -3.4% | 0.0% | ? | 0.0%
COc1ccccc1NC(=O)c1cc2c(CO)cnc(C)c2oc1=Nc1cccc(C(N)=O)c1 | 14.1µM* | -2.4% | / | -13.7% | -5.7% | -12.8%
Cc1cccc(OCCSc2nc3ccc(NC(=O)c4cccs4)cc3s2)c1 | i | 0.8% | -27.0% | -1.1% | 23.1µM* | -14.3%
CN(C)c1ncc(C(=O)NCc2ccccc2Cl)cn1 | i | 1.2% | 0.8% | -2.0% | / | -0.6%
Cc1cccc2c1-c1sc(C(=O)Nc3ccccc3N3CCN(C)CC3)cc1CO2 | ? | 0.9% | 28.2µM* | 15.8µM* | -11.4% | ?
